Screens (PubChem BioAssay)
GLD-1 RNA inh – GLD-1-TGE RNA interaction inhibition (C. elegans). purified GLD-1 + fluorescein TGE RNA, fluorescence polarization. 0.44% of 320,000 active. AID 2280. Q17339. inhibition, % at 5.96 µM;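 active = percent inhibition above a per-plate cutoff, the plate mean of test compounds plus 3 SD, cut at about 30% in these data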;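 note: 0% = DMSO wells with GLD-1 and probe and 100% = wells lacking GLD-1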
Bim-Mcl-1 – disrupts Bim peptide binding to human Mcl-1; Q07820; Bead-based flow cytometry, Bim peptide-Mcl-1 binding; inhibition, % at 10 µM; 0.1% of 190,000 active; AID 1009; in the data active = inhibition above about 40%;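 note: 0% = no compound tracer wells and 100% = peptide blocker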
Target sequence (Q07820 whole entry, looked up): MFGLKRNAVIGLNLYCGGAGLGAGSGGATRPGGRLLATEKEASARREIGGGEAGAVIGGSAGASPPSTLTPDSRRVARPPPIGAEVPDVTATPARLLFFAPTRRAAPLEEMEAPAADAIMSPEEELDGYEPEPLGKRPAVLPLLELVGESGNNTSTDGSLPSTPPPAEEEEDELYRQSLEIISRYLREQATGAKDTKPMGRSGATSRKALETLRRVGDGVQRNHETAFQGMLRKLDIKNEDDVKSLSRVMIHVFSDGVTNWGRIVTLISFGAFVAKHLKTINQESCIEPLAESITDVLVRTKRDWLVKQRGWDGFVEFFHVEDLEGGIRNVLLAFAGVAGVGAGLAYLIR
Mcl1 Bid PPI – Mcl-1/Bid interaction inhibition | 0.97% of 220,000 active | inhibition, % at 21.7 µM | AID 1021 | TR-FRET Mcl-1/Bid-Dy647 peptide binding, 1536-well | Q07820;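 active = compounds that cut the binding signal by more than half at the single screening dose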;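 note: His-tagged Mcl-1 with europium anti-His antibody binding Bid BH3 peptide; 0% = Mcl-1 plus peptide wells and 100% = peptide-only wells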
Bcl-xL primary – blocks human Bcl-xL binding to Bim BH3 peptide | GST-Bcl-xL / FITC-Bim BH3 peptide fluorescence polarization | 0.7% of 320,000 active | inhibition, % at 10.9 µM | Q07817;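 active = inhibition above the mean of all tested compounds plus 3 SD, cutoff set per campaign, cut at about 30% in these data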;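 note: 0% = DMSO wells and 100% = unlabeled Bim-BH3 peptide competitor; inhibitors lower millipolarization by displacing the labeled peptide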
Target sequence (Q07817 whole entry, looked up): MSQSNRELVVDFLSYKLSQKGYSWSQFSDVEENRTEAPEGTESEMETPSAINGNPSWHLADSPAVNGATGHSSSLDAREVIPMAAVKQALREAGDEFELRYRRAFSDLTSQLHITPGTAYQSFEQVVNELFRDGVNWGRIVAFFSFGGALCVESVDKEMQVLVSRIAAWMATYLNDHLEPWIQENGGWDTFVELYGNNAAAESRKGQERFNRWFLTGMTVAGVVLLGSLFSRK
Mcl1 Noxa PPI – disrupts binding of human Mcl-1 to Noxa peptide; Q07820; TR-FRET Mcl-1/Noxa peptide binding, 2 h; inhibition, % at 21.7 µM; 1.5% of 220,000 active;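 active = compounds that cut the protein-peptide binding signal by more than 50% relative to plate controls in a single-dose test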;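 note: His-tagged Mcl-1 with rhodamine Noxa BH3 peptide and terbium anti-His antibody; 0% = Mcl-1 plus Noxa peptide wells and 100% = peptide-only wells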
MCL1 BIM primary – MCL1-BIM-BH3 interaction inhibition (human). Q07820. GST-MCL1 / FITC-Bim-BH3 fluorescence polarization. inhibition, % at 10.9 µM. 0.68% of 320,000 active;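 active = inhibition above the mean inhibition of all tested compounds plus 3 SD, set per campaign, cut at about 40% in these data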;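 note: 0% = DMSO wells and 100% = unlabeled Bim-BH3 peptide control; higher means more loss of mP so more displacement of Bim peptide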
BCLXL inh confirm – counter-screen for MCL1 inhibitors: confirmation of human Bcl-xL inhibitors | shares compounds with MCL1 BIM primary | 54% of 1,700 active | GST-Bcl-xL / FITC-Bim BH3 peptide FP binding | AID 2166 | inhibition, % at 10.9 µM;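 active = inhibition above a cutoff equal to the mean inhibition of all tested compounds plus 3 SD, cut at about 30% in these data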;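 note: 0% = DMSO wells and 100% = unlabeled Bim BH3 control peptide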
MCL1 BIM confirm – MCL1-BIM-BH3 interaction inhibition, confirmation; shares compounds with MCL1 BIM primary; GST-MCL1 / FITC-Bim-BH3 fluorescence polarization; inhibition, % at 10.9 µM; 61% of 1,700 active; AID 2168;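 active = inhibition above the average of all tested compounds plus 3 SD, cut at about 40% in these data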;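 note: 0% = DMSO wells and 100% = unlabeled Bim-BH3 control peptide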
An asterisk follows results filed as active; nt = no result shown; + = active, no number. The list is not random: actives were taken first. Their share in the collection is about 2.3%.

SMILES	GLD-1 RNA inh	Bim-Mcl-1	Mcl1 Bid PPI	Bcl-xL primary	Mcl1 Noxa PPI	MCL1 BIM primary	BCLXL inh confirm	MCL1 BIM confirm
COc1ccc(/C=N/N=C2/CC(C)(C)Cc3n[nH]c(=O)cc32)cc1	120*	1	-47	138*	17	155*	49*	63*
O=c1[nH]c(-[n+]2ccc3ccccc3c2)c(/C=N/N=C(\[O-])c2ccccc2)s1	137*	nt	nt	93*	nt	99*	22	34
CCC(=O)OC1(C)C(=O)C=C2C=C(CCCC(=O)OC)OC=C2C1=O (stereo unspecified)	46*	nt	nt	70*	nt	86*	41*	75*
COc1ccc2c(c1)CCN1C2CCN2C(=O)CCC21 (stereo unspecified)	21	nt	-10	45*	4	56*	19	16
CCOc1ccc(N2CC(C(=O)N3CCN(C(=O)c4ccco4)CC3)CC2=O)cc1 (stereo unspecified)	2	nt	nt	0	nt	4	nt	nt
C=CCn1c(C)nnc1SCC(=O)Nc1oc(C)c2c(C)n[nH]c(=O)c12	8	nt	nt	2	nt	8	nt	nt
O=C(CNCc1ccccc1)Nc1ccc(F)cc1	7	-5	16	1	9	43*	8	3
COc1cccc(OC)c1OCCCCCCN1CCN(C)CC1	1	nt	nt	2	nt	4	nt	nt
O=C(NCc1ccc(Cl)cc1)c1cnccn1	5	1	-34	-2	13	-2	nt	nt
COc1cc([N+](=O)[O-])cc(/C=C2/SC(=S)N(Cc3ccccc3)C2=O)c1O	0	nt	nt	49*	nt	73*	70*	80*
COc1ccc(NS(=O)(=O)c2cccc(C(=O)Nc3cccc(C(=O)O)c3)c2)cc1	6	nt	nt	4	nt	68*	-1	-2
Cc1ccc(O)c(N=NC2=C(O)CC(C)(C)CC2=O)c1	-5	-9	-74	28	-9	25	nt	nt
COC(=O)CCC(=O)N1CCCC(CO)(Cc2ccccc2F)C1 (stereo unspecified)	7	nt	nt	0	nt	-11	nt	nt
C[C@H](CO)N1C[C@H](C)[C@@H](CN(C)S(=O)(=O)c2cn(C)cn2)Oc2c(NS(=O)(=O)c3ccc(F)cc3)cccc2C1=O	4	nt	nt	nt	nt	nt	nt	nt
COc1cccc(/C=N/NC(=S)Nc2cccc(C(=O)O)c2)c1O	-7	-2	-22	13	34	56*	22	72*
CN(C)c1ccc(C(=O)/C=C/c2cccnc2)cc1	-5	nt	nt	-7	nt	-9	nt	nt
COc1ccc(C(C(=O)NCC2CCCO2)N(C(=O)c2snc(C(N)=O)c2N)c2ccccc2C)cc1OC (stereo unspecified)	4	nt	nt	2	nt	1	nt	nt
COC(=O)C(C)(C)ONC(=O)Nc1ccccc1[N+](=O)[O-]	-4	0	-20	5	-8	-2	nt	nt
CCc1sc(C(C2C(=O)CC(C)(C)CC2=O)C2C(=O)CC(C)(C)CC2=O)cc1[N+](=O)[O-]	8	5	33	16	48	43*	15	57*
COc1cc(C(=O)Nc2nnc(CC(=O)NCc3ccccc3)s2)cc(OC)c1OC	-2	nt	nt	2	nt	3	nt	nt
COc1ccc(C(=O)OC(C)C(=O)NC2CCCCC2C)cc1S(=O)(=O)N1CCOCC1 (stereo unspecified)	6	nt	nt	-9	nt	-11	nt	nt
O=C1N=C(N2C=CC(=C3C=CNC=C3)C=C2)/C(=C/N=NC(=O)c2ccccc2O)S1	81*	nt	nt	99*	nt	115*	84*	114*
NC(=O)c1ccsc1N	119*	0	-17	177*	24	189*	11	2
CCN(CC(=O)Nc1c(F)cccc1F)C(=O)/C=C/c1ccc2ccccc2n1	0	nt	nt	32*	nt	86*	21	90*
Cc1ccc(S(=O)(=O)N2CCN(C(=O)c3cccc(-n4cccc4)c3)CC2)cc1	-5	nt	nt	8	nt	16	nt	nt
SMILES	GLD-1 RNA inh	Bim-Mcl-1	Mcl1 Bid PPI	Bcl-xL primary	Mcl1 Noxa PPI	MCL1 BIM primary	BCLXL inh confirm	MCL1 BIM confirm
Cc1ccc(C)c(S(=O)(=O)C(C#N)c2nc3ccccc3nc2N2CCCC2)c1 (stereo unspecified)	51*	-5	-16	77*	42	78*	22	12
N/C(=N\OC(=O)CC1CCCCC1)c1ccncc1	2	11	2	-5	1	-8	nt	nt
Cc1cc(C)c(S(=O)(=O)/N=C2\C=C(NS(=O)(=O)c3ccccc3)C(=O)c3ccccc32)c(C)c1	4	nt	nt	1	nt	12	nt	nt
CC1=C(C(N)=O)C(c2ccc(Br)cc2)n2nc(CCCO)nc2N1 (stereo unspecified)	-41	nt	nt	-23	nt	-29	nt	nt
CN(CC(=O)Nc1sccc1C#N)C1CCCCC1	62*	-4	-6	61*	61*	112*	21	23
O=C(CSc1nc2ccccc2s1)NNC(=S)Nc1ccc(Cl)cc1	-1	4	-114	7	-15	43*	14	13
COc1cc(C(=S)N2CCN(c3ccccc3Cl)CC2)cc(O)c1O	14	-8	-54	25	60*	58*	34*	71*
Cc1nn(-c2ccccc2)c(Cl)c1/C=N/Nc1ccc(S(=O)(=O)Nc2ccccc2C(=O)O)cc1[N+](=O)[O-]	8	-3	100*	23	105*	54*	20	27
CC(=N\NC(=O)c1ccc([N+](=O)[O-])cc1)/C(=N/O)C(=O)Nc1ccccc1	-1	nt	nt	0	nt	11	nt	nt
O=C(/C=C/c1ccco1)NC(=S)Nc1ccc(C(=O)O)cc1	13	nt	nt	34*	nt	67*	26	39
CCCCn1c(=O)[nH]c(=O)c2c1nc(-c1ccc3ccccc3c1)n2CC	-5	8	-14	8	9	2	nt	nt
Cc1cc2nc3c(=O)n(CCc4ccccc4)c(=O)[nH]c3nc2cc1N	189*	nt	-53	+	-158	+	190*	+
C/C(N)=C(/C#N)C(=O)CSc1nnc(Nc2cccc(C)c2)s1	9	-1	-25	8	36	40*	14	41*
COc1cccc(C2c3[nH]c4ccccc4c3C[C@H]3C(=O)N(CCCO)CC(=O)N23)c1OC (stereo partly specified)	1	nt	nt	1	nt	-2	nt	nt
O=C(NCCc1ccccc1)C1CCC(=O)N1C1CCCC1 (stereo unspecified)	-1	nt	nt	3	nt	5	nt	nt
CN1Cc2sc(N)c(C#N)c2CC1(C)C	24	1	-53	61*	-2	59*	22	13
CCNc1cccc2c1C(=O)N(C)C2=O	180*	1	2	177*	0	+	167*	+
